Assay outcomes (PubChem)
The list is not random: actives were taken first. Their share in the collection is about 14%.
Lassa entry inh – Lassa virus entry inhibition. Lassa virus pseudotype entry inhibition, cell reporter. Potency, µM (highest dose often 37.9 µM), actives largely listed as inhibitors. 300,000 tested, 1.2% active. AID 540256; calls by dose curve; tested in HEK293 cells; further: nearly all actives have a fitted effect of over 50% in size
Pf growth 48h – P. falciparum growth inhibition at 48 hours (one generation) | 310,000 tested, 5.9% active | Potency, µM (titrated, usually from 28.7 µM), most hits filed as inhibitors | P. falciparum luciferase growth in erythrocytes, 48 h | AID 504832
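In quantitative HTS format, infected erythrocytes bearing luciferase-reporter parasites were treated for a single generation at 37 C. Luminescence after adding detection reagent served as the growth measure.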
MARV entry inh – inhibitors of Marburg virus binding or cell entry; Marburg virus pseudotyped entry inhibition, cell reporter; Potency, µM (titrated, usually from 37.8 µM), actives largely listed as inhibitors; 300,000 tested, 1.8% active; calls by dose curve; tested in HEK293 cells
HCMV inh – human cytomegalovirus inhibition; HFF cells, HCMV-luciferase reporter, 72 h; stronger effect = lower value; activity change, negative = inhibition, % at 57.5 µM; 410,000 tested, 4.5% active; in the data active means activity change below about -60%; inconclusive means no clear call, values can overlap the other calls; inactive means above about -39%
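Cell-based, HFFs, 1000 cells/well, 16 h 37C; cpds in DMSO + HCMV-luc, MOI 1 PFU/cell; 72 h 37C; OneGlo luminescence after 5 min RT; norm. to buffer vs Salinomycin 10uM.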
Pf growth 96h – inhibits malaria parasite growth, 96 h; P. falciparum luciferase reporter growth, 96 h; Potency, µM (doses to about 28.7 µM), hits mostly inhibitors; 320,000 tested, 6.9% active; AID 504834
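96 h incubation, 37 C, 5% CO2, of luciferase-reporter P. falciparum-infected RBCs (2% hematocrit, 0.05% parasitemia final) with test compounds; endpoint luminescence.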
HCV inh – blocks hepatitis C virus. Huh7.5.1 HCVcc-Cre infection, luciferase reporter, 44 h. 340,000 tested, 3.4% active. Potency, µM (doses to about 41.8 µM), actives largely listed as inhibitors
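A cell-based infection assay in which seeded cells (1,000 per well) receive test compound after 4 h, are inoculated with HCVcc-Cre at approximately 0.5 moi, and are incubated 44 h before luminescence detection.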
Each line names hits and unclear results; the compound was inactive in the other large screens; ! = not active in a repeat. Unless noted, the call rests on the fitted dose curve; in most records, active means well fitted inhibition curve with a large enough effect; inconclusive means small, poorly fitted or top-dose-only effect, or another doubt; inactive means no such curve, though single readings can be large or run the other way.

COc1ccc(C2c3[nH]c4ccccc4c3CCN2Cc2cccn2-c2ncccn2)cc1C (stereo not drawn)	Lassa entry inh inconclusive, Pf growth 48h inconclusive, MARV entry inh 7.08µM, HCMV inh -98.7, HCV inh inconclusive
Cc1cc(NCCCn2ccnc2)n2nc(C)c(-c3ccc(Cl)cc3)c2n1	MARV entry inh inconclusive, HCV inh 10µM (no result: Pf growth 48h)
N#Cc1c2c(c(NCc3ccco3)n3c1nc1ccccc13)CCC2	Pf growth 48h 1µM, Pf growth 96h 0.74µM
CC(=O)Nc1ccc2c(=O)n(-c3ccccc3)sc2c1	HCMV inh -75.4 (no result: Lassa entry inh, Pf growth 48h, MARV entry inh, Pf growth 96h, HCV inh)
O=C(NCc1ccc2c(c1)OCO2)c1nc(S(=O)(=O)Cc2ccccc2)ncc1Cl	Lassa entry inh inconclusive, MARV entry inh inconclusive, HCMV inh -103.0, HCV inh inconclusive
COc1ccc2c(c1)c1nnc(SCC(=O)N3C(C)CCCC3C)nc1n2C (stereo not drawn)	Pf growth 48h inconclusive, MARV entry inh inconclusive, Pf growth 96h inconclusive, HCV inh 8.9µM
C[C@H]1CN([C@@H](C)CO)C(=O)Cc2cc(NC(=O)CCC(F)(F)F)ccc2O[C@H]1CN(C)S(=O)(=O)c1ccc(Cl)cc1	HCV inh inconclusive (no result: Lassa entry inh, Pf growth 48h, MARV entry inh, Pf growth 96h)
CCN(CC)C(=O)c1ccc(COc2ccc(Cl)c(C)c2)o1	Lassa entry inh inconclusive, MARV entry inh inconclusive, Pf growth 96h inconclusive, HCV inh inconclusive
COc1ccc(OCC(=O)Nc2cc(NC(=O)c3ccco3)ccc2OC)cc1	Lassa entry inh inconclusive, Pf growth 48h inconclusive, Pf growth 96h 8.28µM
Clc1ccccc1C(c1nnnn1Cc1ccco1)N1CCN(Cc2ccco2)CC1 (stereo not drawn)	Pf growth 48h 15µM, MARV entry inh inconclusive
CNC(=S)N/N=C/c1c(C)cccc1Cl	HCMV inh inconclusive, Pf growth 96h 13µM
CC(C)(C)n1nnnc1C(c1cccnc1)N1CCN(c2ccccc2F)CC1 (stereo not drawn)	none
O=C(Nc1cccc(F)c1)c1ccc(Br)o1	MARV entry inh inconclusive, HCMV inh -96.9
COc1ccc(N(C(=O)c2snc(C(N)=O)c2N)C(C(=O)NC2CCCC2)c2cc(OC)ccc2OC)cc1 (stereo not drawn)	Lassa entry inh inconclusive, Pf growth 48h inconclusive, Pf growth 96h inconclusive, HCV inh inconclusive
COc1ccc(Nc2ncc(C(=O)N3CCC(C(N)=O)CC3)c3ccccc23)cc1	none
CC(C)OCCCN(C)C1CCN(S(=O)(=O)c2ccc(-c3cc(C(F)(F)F)no3)s2)CC1	Pf growth 48h 11.7µM, Pf growth 96h inconclusive, HCV inh inconclusive (no result: Lassa entry inh, MARV entry inh)
O=C(CSc1nnnn1Cc1ccccc1)Nc1cccc(F)c1	none
CC(=O)c1cccc(NC(=O)Cn2cnc(S(=O)(=O)N3CCCCC3)c2)c1	none (no result: Lassa entry inh, MARV entry inh)
CCCCOC(=O)CSC1=C(C#N)C(c2ccc3c(c2)OCO3)CC(=O)N1 (stereo not drawn)	none
COc1ccc(CN2C[C@@H](CO)O[C@@H](n3cnc4c(N5CCCC5)ncnc43)C2)cc1	none (no result: Lassa entry inh, Pf growth 48h, MARV entry inh, Pf growth 96h, HCV inh)
O=[N+]([O-])c1ccc(CSC2=NCCN2)cc1	HCV inh inconclusive (no result: Lassa entry inh, MARV entry inh)
Cc1cc(NC(=O)c2ccco2)ncc1NC(=O)Cc1ccccc1	Pf growth 96h 8.28µM
Cc1cccc(NC(=O)CSc2nnc(CSc3nc(C)cc(C)n3)n2Cc2ccco2)c1	Pf growth 48h inconclusive, Pf growth 96h 15µM, HCV inh inconclusive
Cc1cccc2sc(NC(=O)c3ccc(OCC4CCCO4)cc3)nc12 (stereo not drawn)	Pf growth 48h inconclusive, MARV entry inh inconclusive, HCV inh inconclusive
CCCCN(CCCC)C(=O)c1cn(CC)c2cc(N3CCN(C)CC3)c(F)cc2c1=O	Pf growth 48h inconclusive, MARV entry inh inconclusive, HCMV inh -66
CCc1ccc2ncc3c(-c4ccccc4)nn(-c4ccccc4)c3c2c1	none (no result: Pf growth 48h, Pf growth 96h, HCV inh)
CCOC(=O)Cc1nnc(Nc2cc(C)ccc2C)c2ccccc12	HCMV inh -60.3
Cc1cccc2c(=O)c(C(=O)NCCc3ccccc3)c[nH]c12	Pf growth 96h 4.7µM
CC(=O)Nc1ccc(NC(=O)c2ccc(CSc3ccccc3)o2)cc1	Pf growth 48h inconclusive
